The entries come from a sample that favours hits as a whole.
BoNT F protease: BoNT/F light chain protease inhibitors, primary screen, biochemical, flow cytometry, MLPCN library; inhibition, % at 10 µM; Multiplex microsphere protease cleavage assay; Botulinum neurotoxin type F light chain protease (Clostridium botulinum); 360,000 compounds, 0.22% hits; AID 588497, 2011; in the data active = inhibition above about 35%, passing the limit was not always enough; inconclusive = no clear call, values can overlap the other calls; also: plate controls were buffer without enzyme for full effect and enzyme alone for no effect
Anthrax LF prot: Bacillus anthracis LF protease inhibitors, primary screen, biochemical, multiplex microsphere, MLPCN library; 360,000 compounds, 0.12% hits; multiplex microsphere protease cleavage assay; inhibition, % at 10 µM; AID 588501, 2011; Lethal factor (Bacillus anthracis), P15917; also: plate controls were buffer without enzyme for full effect and enzyme alone for no effect
BoNT-A LC inh2: BoNT/A light chain protease inhibitors, primary screen, biochemical, flow cytometry, MLPCN library; 360,000 compounds, 0.17% hits; Botulinum neurotoxin type A light chain protease (Clostridium botulinum A str. ATCC 3502); inhibition, % at 10 µM; multiplex microsphere protease substrate cleavage; also: plate controls were buffer without enzyme for full effect and enzyme alone for no effect
Autofluor counter: compound fluorescence in toxin protease inhibitor counterscreen; compound autofluorescence counterscreen, microsphere flow cytometry; stronger effect = higher value; fluorescence intensity (test concentration not listed); 360,000 compounds, 3.1% hits; AID 624483; in the data active = fluorescence intensity above about 16000; inconclusive = no clear call, values can overlap the other calls
TcdB inh: TcdB glycohydrolase inhibitors, primary screen, biochemical, single point, plate reader; 350,000 compounds, 0.24% hits; TcdB glycohydrolase enzymatic assay; AID 652162, 2013; inhibition, % at 9.99 µM; in the data active = inhibition above about 10%
Target sequence (P18177 whole entry, looked up): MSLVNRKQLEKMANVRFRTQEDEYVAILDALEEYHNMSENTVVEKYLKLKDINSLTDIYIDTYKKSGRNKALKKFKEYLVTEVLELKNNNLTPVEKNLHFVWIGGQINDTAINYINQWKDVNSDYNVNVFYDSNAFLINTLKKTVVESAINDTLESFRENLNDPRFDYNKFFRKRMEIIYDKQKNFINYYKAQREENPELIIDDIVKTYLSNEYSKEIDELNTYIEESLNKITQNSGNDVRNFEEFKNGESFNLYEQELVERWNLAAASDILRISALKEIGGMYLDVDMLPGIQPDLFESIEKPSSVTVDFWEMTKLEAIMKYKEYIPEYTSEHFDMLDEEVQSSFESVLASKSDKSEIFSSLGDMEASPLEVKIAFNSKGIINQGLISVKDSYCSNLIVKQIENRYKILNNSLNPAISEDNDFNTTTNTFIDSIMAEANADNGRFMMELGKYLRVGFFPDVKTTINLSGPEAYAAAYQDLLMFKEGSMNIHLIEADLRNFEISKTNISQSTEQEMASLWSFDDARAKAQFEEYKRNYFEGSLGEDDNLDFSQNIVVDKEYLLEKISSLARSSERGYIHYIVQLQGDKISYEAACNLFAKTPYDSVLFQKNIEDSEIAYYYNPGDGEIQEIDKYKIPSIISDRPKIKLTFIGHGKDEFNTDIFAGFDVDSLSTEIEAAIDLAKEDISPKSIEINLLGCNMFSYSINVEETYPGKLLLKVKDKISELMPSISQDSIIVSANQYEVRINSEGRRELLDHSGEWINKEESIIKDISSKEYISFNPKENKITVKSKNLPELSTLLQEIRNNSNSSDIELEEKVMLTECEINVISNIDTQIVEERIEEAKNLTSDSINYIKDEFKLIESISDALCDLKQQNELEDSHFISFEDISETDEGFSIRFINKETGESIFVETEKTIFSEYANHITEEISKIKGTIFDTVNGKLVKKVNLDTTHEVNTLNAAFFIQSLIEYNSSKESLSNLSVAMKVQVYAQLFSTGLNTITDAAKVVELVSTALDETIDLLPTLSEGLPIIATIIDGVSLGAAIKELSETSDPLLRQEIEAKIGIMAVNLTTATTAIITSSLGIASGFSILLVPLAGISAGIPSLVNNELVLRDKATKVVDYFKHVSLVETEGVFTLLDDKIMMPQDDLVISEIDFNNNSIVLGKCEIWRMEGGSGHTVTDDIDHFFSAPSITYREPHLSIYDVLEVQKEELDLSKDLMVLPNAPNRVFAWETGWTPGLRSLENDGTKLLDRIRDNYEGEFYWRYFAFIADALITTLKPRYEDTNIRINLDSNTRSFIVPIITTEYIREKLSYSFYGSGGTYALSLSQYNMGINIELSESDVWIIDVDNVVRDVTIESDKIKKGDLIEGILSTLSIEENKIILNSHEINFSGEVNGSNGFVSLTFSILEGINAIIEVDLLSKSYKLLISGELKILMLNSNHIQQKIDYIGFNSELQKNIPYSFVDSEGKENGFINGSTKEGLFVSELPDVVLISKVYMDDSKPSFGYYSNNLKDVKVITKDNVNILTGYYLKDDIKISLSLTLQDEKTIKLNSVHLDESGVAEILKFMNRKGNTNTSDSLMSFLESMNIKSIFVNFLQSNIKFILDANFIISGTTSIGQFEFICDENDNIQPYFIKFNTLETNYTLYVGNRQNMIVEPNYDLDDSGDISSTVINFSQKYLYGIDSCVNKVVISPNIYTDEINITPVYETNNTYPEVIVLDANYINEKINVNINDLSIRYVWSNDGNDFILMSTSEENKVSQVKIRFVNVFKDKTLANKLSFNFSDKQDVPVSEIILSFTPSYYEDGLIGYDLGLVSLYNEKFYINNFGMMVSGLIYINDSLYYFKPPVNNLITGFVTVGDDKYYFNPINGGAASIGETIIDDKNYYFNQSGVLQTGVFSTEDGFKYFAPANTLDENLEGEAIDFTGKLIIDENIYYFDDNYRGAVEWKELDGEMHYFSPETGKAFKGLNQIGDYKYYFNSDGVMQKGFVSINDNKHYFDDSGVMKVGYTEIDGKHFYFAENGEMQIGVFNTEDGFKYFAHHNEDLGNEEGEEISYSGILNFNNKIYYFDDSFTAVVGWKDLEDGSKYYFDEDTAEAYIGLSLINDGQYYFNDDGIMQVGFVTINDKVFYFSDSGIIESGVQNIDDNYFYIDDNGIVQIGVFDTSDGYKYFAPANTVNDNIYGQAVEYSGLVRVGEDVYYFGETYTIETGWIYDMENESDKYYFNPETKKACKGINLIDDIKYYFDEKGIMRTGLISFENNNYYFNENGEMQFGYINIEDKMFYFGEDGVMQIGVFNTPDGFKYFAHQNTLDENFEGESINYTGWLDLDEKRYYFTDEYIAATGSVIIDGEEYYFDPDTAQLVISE
* hit, by the source's call; u = inconclusive; x = not tested or not shown. Rule as the data show it, unless noted: active = inhibition above about 30%; inconclusive = no clear call, values can overlap the other calls; inactive = below that.

SMILES	BoNT F protease	Anthrax LF prot	BoNT-A LC inh2	Autofluor counter	TcdB inh
COc1ccc(/C=C(/C#N)C(=O)NC2CCCCC2)cc1Br	36*	1	1	3886	x
CN(C)c1nc2ccc(OCCN3CCCCC3)cc2s1	-1	0	-1	23663*	x
CCc1ccccc1N1C(=O)CC(=O)NC1=O	1	-2	0	3909	0
C[C@@H]1CCCCO[C@H](CN(C)C(=O)Nc2cccc3ccccc23)[C@@H](C)CN([C@@H](C)CO)C(=O)c2cc(NC(=O)CCCN(C)C)ccc2O1	x	x	x	x	0
CCCCCCn1c2c(c(=N)c3c1CCC3)CCC2	2	-1	u	22477*	x
CN1C(=O)C(=Cc2ccc(N3CCCCCC3)o2)C(=O)N(C)C1=S	197*	30*	27	14036	x
Cc1csc(NC(=O)c2oc3ccccc3c2C)n1	u	u	u	u	-1
CC(=O)Nc1cccc(/C(C)=N/NC(=O)c2ccc3c(c2)OCO3)c1	2	3	0	4785	0
COc1cc(C=O)ccc1OCCSc1ccc(C)cc1	2	-5	3	18295*	3
CN(CC(=O)O)S(=O)(=O)c1ccc(F)cc1	-9	0	0	10317	x
Clc1ccccc1OCCCCn1ccnc1	-8	-3	0	11053	x
COc1ccc(NC(=O)N(C)C[C@@H]2Oc3ncc(C#CC(C)C)cc3C(=O)N([C@H](C)CO)C[C@@H]2C)cc1	x	x	x	x	2
COC(=O)C(c1cc(OC)c(O)c(OC)c1)(N1CCNC(C)C1)C(F)(F)F (stereo unspecified)	4	-5	3	18737*	x
COC(=O)C[C@@H]1CC[C@@H]2[C@H](COC[C@H](O)CN2C(=O)Nc2ccccc2OC)O1	x	x	x	x	13*
O=C(O)c1ccc(S(=O)(=O)N(Cc2ccc(F)cc2)C2CCCCC2)cc1	x	x	x	x	-2
CC1CN/C(=C\C(=O)c2ccc(Cl)cc2)C(=O)N1 (stereo unspecified)	-9	-5	u	24766*	x
CC(C)NC(=O)Nc1ccc2c(c1)CC(=O)N([C@H](C)CO)C[C@@H](C)[C@H](CN(C)S(=O)(=O)c1cn(C)cn1)O2	x	x	x	x	-1
COC(=O)c1cccc(S(=O)(=O)N2CCC(NC(=O)Nc3cccc(F)c3)CC2)c1	-8	-2	-2	17460*	x
O=C1CN(C(=O)c2ccccc2C(=O)O)c2ccccc2N1	-1	-9	-2	3318	0
Cc1ccc(NC(=S)NC(=O)c2ccc(Br)o2)c(C)c1	0	-3	0	4549	2
CC(C)C#Cc1cnc2c(c1)C(=O)N([C@H](C)CO)C[C@@H](C)[C@H](CN(C)Cc1ccccc1F)O2	x	x	x	x	1
COc1ccc(NC(=O)Nc2ccc3c(c2)C(=O)N([C@H](C)CO)C[C@@H](C)[C@H](CN(C)S(C)(=O)=O)OCCCC[C@H](C)O3)cc1	x	x	x	x	0
Cc1cc(C(=O)Nc2nc3ccc(S(C)(=O)=O)cc3s2)c(C)o1	0	-5	2	22296*	2
NNC(=O)c1nn(-c2ccc(Cl)cc2)ccc1=O	-4	-2	u	23538*	x
CCCC1C(c2ccc(OC)cc2)C(C#N)(C#N)C2(C#N)CC1(N)NC2=O (stereo unspecified)	1	-1	1	20036*	x
SMILES	BoNT F protease	Anthrax LF prot	BoNT-A LC inh2	Autofluor counter	TcdB inh
CC(/C=N/Nc1nnc(C)c(=O)[nH]1)=C\c1ccccc1	2	-2	0	10429	0
O=C(NCc1cccs1)c1nn2cccnc2c1Cl	-3	-6	0	2927	x
Cn1c(=O)c2c(ncn2CC(=O)N(Cc2ccccc2)c2ccccn2)n(C)c1=O	-2	0	0	23173*	x
COc1cc(NC(=O)COC(=O)CNC(=O)C23CC4CC(CC(C4)C2)C3)cc(OC)c1	-9	-4	-1	3288	9
CC(C)(C)OC(=O)N1CCC[C@@H]1C(=O)N1CCC(C(=O)O)CC1	3	0	0	2294	x
Cc1ccc(NC(=S)N/N=C/c2ccc([N+](=O)[O-])s2)cc1	-2	27	47*	2722	-1
O=C(O)c1cccc(CN2C(=O)c3ccccc3C2=O)c1	3	6	-2	3183	0
Cc1ccc(OCC(O)Cn2c(=N)n(CCN3CCCCC3)c3ccccc32)cc1 (stereo unspecified)	-6	-4	-1	24505*	x
CNC[C@H]1Oc2ccc(N)cc2C(=O)N([C@@H](C)CO)C[C@@H]1C	x	x	x	x	-2
Cc1cc(NC(=O)CSc2nnc(-c3ccc(S(=O)(=O)N4CCCC4)cc3)n2C)no1	-1	-1	1	7416	x
CC(C)NC(=O)N(C)C[C@@H]1Oc2ccc(NC(=O)CCCCCC(=O)Nc3ccccc3N)cc2C(=O)N([C@H](C)CO)C[C@H]1C	x	x	x	x	-1
O=c1[nH]c(C2CCCN(S(=O)(=O)c3ccc(F)cc3)C2)nc2c1nnn2Cc1ccccc1 (stereo unspecified)	4	0	2	21368*	3
COCC#Cc1ccc2c(c1)O[C@H](CN(C)C(=O)Nc1ccc(OC)cc1)[C@H](C)CN([C@H](C)CO)S2(=O)=O	x	x	x	x	-1
C[C@H](NC(=O)[C@H]1[C@H](CO)[C@H]2Cn3c(ccc(-c4ccccc4)c3=O)[C@@H]1N2C)c1ccccc1	x	x	x	x	0
CO[C@@H]1CN(C)C(=O)c2ccc(NC(=O)c3ccccc3)cc2OC[C@@H](C)N(C)C[C@H]1C	x	x	x	x	-1
O=S(=O)(c1ccc(Cl)cc1)N1CCNCC1	-9	-6	-2	3776	-1
CCCCNC(=O)CCCCCn1c(=O)[nH]c2cc(OC)c(OC)cc2c1=O	-1	-11	u	19264*	x
COC(=O)c1c[nH]n2c(=O)cc(C)nc12	-4	-3	-1	23157*	1
CCn1c(=O)cc(SCC(=O)N2CCC(C)CC2)c2ccccc21	4	0	u	15393	x
COc1ccc(OCCSc2nnc(CCNC(=O)c3ccc(Cl)c(Cl)c3)n2C)cc1	1	-11	3	20984*	0
O=C(COc1ccc(S(=O)(=O)N2CCCCC2)cc1)NCc1cccnc1	4	-2	2	22072*	2
CC=Cc1ccc2n(c1=O)C[C@@H]1[C@@H](CO)[C@H](C(=O)NCC)[C@H]2N1Cc1ccccc1 (mixture of isomers)	x	x	x	x	0
C[C@@H]1CN([C@@H](C)CO)S(=O)(=O)c2ccc(-c3ccncc3)cc2O[C@@H]1CN(C)Cc1ccc(Oc2ccccc2)cc1	x	x	x	x	14*
Cc1ccc(N2C(=O)CC(Cc3cc(C)cc(C)c3)C2=O)cc1 (stereo unspecified)	-2	-6	-1	4208	0

Source: PubChem BioAssay
